Screens deposited in PubChem BioAssay by several laboratories.
Most compounds without a hit are left out; they make up all but 1.9% or so of the library.
Yeast superoxide – caloric restriction mimetics inhibiting age-related superoxide in yeast; superoxide response (% of plate mean), % at 10 µM; actives 0.18% (n = 330,000); S. cerevisiae aged cells, superoxide DHE fluorescence; stronger effect = lower value;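 active means superoxide response under a set limit, about three screen SD below normal, cut at about 65% in these data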;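 further: yeast aged for seven days with compound at 30 °C before DHE staining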
Bcl-xL primary – inhibitors of human Bcl-xL; Q07817; GST-Bcl-xL / FITC-Bim BH3 peptide fluorescence polarization; inhibition, % at 10.9 µM; actives 0.7% (n = 320,000);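 active means inhibition above the mean of all tested compounds plus 3 SD, cutoff set per campaign, cut at about 30% in these data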;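 further: inhibitors lower millipolarization by displacing the labeled peptide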
Target sequence (Q07817 whole entry, looked up): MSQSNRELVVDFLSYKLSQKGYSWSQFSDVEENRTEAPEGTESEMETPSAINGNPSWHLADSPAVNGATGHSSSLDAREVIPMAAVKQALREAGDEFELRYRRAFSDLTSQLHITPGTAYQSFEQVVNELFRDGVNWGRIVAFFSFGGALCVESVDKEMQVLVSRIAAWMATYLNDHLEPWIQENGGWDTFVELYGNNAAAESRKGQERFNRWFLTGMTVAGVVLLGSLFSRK
LANA-H2A inh – blocks KSHV LANA binding to histone H2A/H2B. cell-free LANA-H2A/H2B peptide, fluorescence polarization. actives 0.6% (n = 320,000). Q9QR71. inhibition, % (test concentration not listed); in the data active means inhibition mostly above about 10%, no sharp cut-off; inactive means mostly below about 6.7%
MEX-5 binding – C. elegans MEX-5 TCR-2 RNA binding activity. Q9XUB2. MEX-5/FITC-TCR2 RNA binding, fluorescence polarization; stronger effect = lower value. activity score (negative = inhibition of binding), % at 10 µM. actives 0.38% (n = 300,000). AID 1832;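 active means inhibition past about -25% in most replicates, and total fluorescence under double the plate's negative control median, limit read from the data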
GLD-1 RNA inh – GLD-1-TGE RNA interaction inhibition (C. elegans); actives 0.44% (n = 320,000); inhibition, % at 5.96 µM; purified GLD-1 + fluorescein TGE RNA, fluorescence polarization; Q17339;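 active means percent inhibition above a per-plate cutoff, the plate mean of test compounds plus 3 SD, cut at about 30% in these data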
MCL1-BIM inh – inhibitors of human MCL1 binding to BIM-BH3 peptide | GST-MCL1 / FITC-Bim-BH3 fluorescence polarization | Q07820 | actives 0.68% (n = 320,000) | inhibition, % at 10.9 µM;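 active means inhibition above the mean inhibition of all tested compounds plus 3 SD, set per campaign, cut at about 40% in these data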;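 further: higher means more loss of mP so more displacement of Bim peptide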
Target sequence (Q07820 whole entry, looked up): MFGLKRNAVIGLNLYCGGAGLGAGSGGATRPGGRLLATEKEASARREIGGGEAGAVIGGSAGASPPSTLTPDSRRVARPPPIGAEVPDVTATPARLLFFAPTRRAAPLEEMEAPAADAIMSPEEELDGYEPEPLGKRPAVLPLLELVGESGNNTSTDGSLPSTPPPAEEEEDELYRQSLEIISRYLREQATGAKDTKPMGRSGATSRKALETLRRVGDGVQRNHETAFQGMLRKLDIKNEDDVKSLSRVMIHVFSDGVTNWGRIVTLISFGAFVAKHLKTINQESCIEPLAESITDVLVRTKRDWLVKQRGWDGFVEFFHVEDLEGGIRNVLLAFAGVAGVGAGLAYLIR
CR mimetic CP – yeast aging superoxide inhibition, cherry pick confirmation | shares compounds with Yeast superoxide | S. cerevisiae aging, superoxide DHE fluorescence; stronger effect = lower value | superoxide response (% of plate), % at 10 µM | actives 1% (n = 850) | AID 434994;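 active means superoxide signal below 65% of the plate average of sample wells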;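 further: cells aged with compound for 7 days at 30 degrees C before staining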
DHE counter – DHE fluorescence interference, counter-screen artifact. shares compounds with Yeast superoxide. S. cerevisiae BY4741, flow cytometry; stronger effect = lower value. fluorescence response, % at 10 µM. 850 tested, under 10 active. AID 435000;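 active means fluorescence response below 15%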;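 further: lower means stronger quenching of DHE signal or ROS scavenging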
Large screens that a line does not name were inactive (follow-up assays come after a bar, where shown).

CCN1CCCc2cc(CN(CCN3CCOCC3)C(=S)Nc3ccccc3C)ccc21	Yeast superoxide 61 | CR mimetic CP inactive | DHE counter inactive
CC1(C)CC(N2CN(C3CCCCC3)CC2=O)CC(C)(C)N1	Yeast superoxide 61 | CR mimetic CP inactive | DHE counter inactive
CCOc1cc(N2CCOCC2)c(OCC)cc1NC(=O)c1cc(S(=O)(=O)N2CCOCC2)ccc1F	none (no result: Bcl-xL primary, MEX-5 binding, MCL1-BIM inh)
COc1ccc(N2CCN(C(=O)c3ccc(C)cc3Cl)CC2)cc1	none | CR mimetic CP inactive | DHE counter inactive
CC(=O)c1ccc(S(=O)(=O)N2CCN(c3nc(-c4cccnc4)nc4ccccc34)CC2)cc1	none (no result: MEX-5 binding)
C=CCn1c(N)c(C(=O)NCC2CCCO2)sc1=S (stereo unspecified)	none
COc1ccc(Cl)cc1C(=O)NCc1cnn(C)c1C	Yeast superoxide 65 | CR mimetic CP inactive | DHE counter inactive
C/C=C/C(O)c1ccc2ccccc2c1 (stereo unspecified)	none
CC(C)(C)n1nc(-c2ccc(F)cc2)c2c(N)ncnc21	Yeast superoxide 32 | CR mimetic CP inactive | DHE counter inactive
O=C(O)c1cc(=O)[nH]c2ccc(S(=O)(=O)Nc3ccc(F)cc3)cc12	Yeast superoxide 57 | CR mimetic CP inactive | DHE counter inactive
Cc1cc(NC(=O)CN2CCN(c3ccccn3)CC2)ccc1Br	none | CR mimetic CP inactive | DHE counter inactive
C=CCNC(=S)NCC	Yeast superoxide 65 | CR mimetic CP inactive | DHE counter inactive
Cc1cc(OCC(=O)N(C)C2CCCCC2)cc(C)c1Cl	Yeast superoxide 56 | CR mimetic CP inactive | DHE counter inactive
NC1=C(c2ccccc2)C(=O)NC1=O	Yeast superoxide 37 | CR mimetic CP inactive | DHE counter inactive
Oc1ccccc1C=Nc1cccc2ccccc12	none
CCCCn1c(=O)c2c(O)cc(=O)oc2c2ccccc21	Yeast superoxide 43 | CR mimetic CP inactive | DHE counter inactive
O=C(CN1CCN(c2ccccn2)CC1)Nc1ccc(F)c(F)c1	none | CR mimetic CP inactive | DHE counter inactive
CCC(NC(=O)C(C)NC)C(=O)N1CCCC1C(=O)NC1CCCc2ccccc21 (stereo unspecified)	none (no result: MEX-5 binding)
COc1ccc(-c2coc3cc4oc(=O)cc(C)c4cc23)cc1F	none
O=c1c2ccccc2ncn1Cc1ccccc1	Yeast superoxide 57 | CR mimetic CP inactive | DHE counter inactive
CC(C)[C@H](N)c1cn([C@@H](CC(N)=O)C(=O)N2CCNCC2)nn1	none (no result: MEX-5 binding)
O=C(NCCC1=CCCCC1)c1c(O)nc2ccccn2c1=O	Yeast superoxide 64 | CR mimetic CP inactive | DHE counter inactive
COc1cccc(NC(C(=O)Nc2cccc(C(C)=O)c2)c2ccccc2)c1 (stereo unspecified)	Yeast superoxide 60 | CR mimetic CP inactive | DHE counter inactive
Cc1cc(C)c(NC(=O)CN2CCN(c3ccccn3)CC2)c(C)c1	none | CR mimetic CP inactive | DHE counter inactive
Oc1c(C=NCc2ccccc2)sc2ccccc12	none
COc1cc(C)cc(OC)c1OCC(=O)Nc1cc(C)on1	none (no result: MEX-5 binding)
CCCn1c(SC(C)C(=O)NC2CC2)nnc1-c1ccncc1 (stereo unspecified)	none (no result: MEX-5 binding)
C[C@H](NC(=O)c1ccc(C(C)(C)C)cc1)C(=O)N1CCOCC1	none (no result: Bcl-xL primary, MEX-5 binding, MCL1-BIM inh)
O=C(Nc1ccc(Cl)cc1N1CCOCC1)C1CC1	none
CN(C)S(=O)(=O)c1ccc(C(=O)OCC(=O)c2csc(N3CCCCC3)n2)cc1	none (no result: MEX-5 binding)
Cc1cc(C)n2nc(C(=O)OCC(=O)N(CC(C)C)C3CCS(=O)(=O)C3)nc2n1 (stereo unspecified)	none (no result: Bcl-xL primary, MEX-5 binding, MCL1-BIM inh)
CC(C)(C)n1nc(-c2ccc(Cl)cc2)c2c(N)ncnc21	Yeast superoxide 50 | CR mimetic CP 56 | DHE counter inactive
O=c1cc(O)c2c(=O)n(C3CCCCC3)c3ccccc3c2o1	none | CR mimetic CP inactive | DHE counter inactive
CN(C)S(=O)(=O)c1ccc(Cl)c(NC(=O)CN2CCc3ccccc3C2)c1	none
CCC(=O)c1ccc(N2CCN(C(=O)c3ccccc3)CC2)c(F)c1	none | CR mimetic CP inactive | DHE counter inactive
CC(=O)Oc1ccc(Nc2ccccc2)cc1	Yeast superoxide 50 | CR mimetic CP inactive | DHE counter inactive
Cc1cccc(CN2C(=O)CCSc3ccc(Cl)cc32)c1	Yeast superoxide 65 | CR mimetic CP inactive | DHE counter inactive
CCOc1ccc(C(=O)N2CCN(c3ccccc3)CC2)cc1	none | CR mimetic CP inactive | DHE counter inactive
COC(=O)c1c(C(=O)OC)c2ccccn2c1C(=O)c1ccccc1	none
CCC(C(=O)NC1CCCCC1)n1nc(C)c2c(C)n(-c3ccccc3)nc2c1=O (stereo unspecified)	none
Cc1oc(-c2ccccc2)[n+]([O-])c1C	none
OCCN(CCO)c1ccc(C(c2ccc(Cl)cc2)c2ccc(N(CCO)CCO)cc2Cl)c(Cl)c1	Yeast superoxide 62 | CR mimetic CP inactive | DHE counter inactive
O=C(CSC(=S)N1CCCC1)N(Cc1nnc(-c2ccccc2Cl)o1)C1CC1	none (no result: MEX-5 binding)
Cc1ccc(CSc2ncnc3onc(C)c23)cc1	Yeast superoxide 58 | CR mimetic CP inactive | DHE counter inactive
CCOc1ccccc1NC(=O)NCc1ccc(F)cc1	Yeast superoxide 65 | CR mimetic CP inactive | DHE counter inactive
O=C(COc1ccc(Br)cc1)N1CCN(c2ncccn2)CC1	none (no result: LANA-H2A inh, MEX-5 binding)
O=C(CCN1C(=O)/C(=C\c2cccs2)SC1=S)NC1=NCCS1	none
CC[C@@H]1C/C=C\Cc2ccccc2[C@H](C(=O)C[C@@H](O)CC(C)=O)OC1=O	none (no result: Bcl-xL primary, MEX-5 binding, MCL1-BIM inh)
CCOc1ccc(N=Nc2c(=O)[nH]n3c(C)cc(C)nc23)cc1	Yeast superoxide 52 | CR mimetic CP inactive | DHE counter inactive
COC(=O)C1(CCSC)NC(c2ccccc2F)C2C(=O)N(c3ccc4c(c3)OCCO4)C(=O)C21 (stereo unspecified)	none
COc1ccc(NC(=O)c2cc3ccccc3o2)cn1	none
O=C(c1ccccc1)N1CCN(c2ccccc2F)CC1	none | CR mimetic CP inactive | DHE counter inactive
CN(C)S(=O)(=O)c1ccc(Cl)c(NC(=O)CN2CCN(c3ccccn3)CC2)c1	none (no result: Yeast superoxide, Bcl-xL primary, LANA-H2A inh, GLD-1 RNA inh, MCL1-BIM inh) | CR mimetic CP inactive | DHE counter inactive
COc1cc(/C=N/NC(N)=O)c(Br)cc1OCC(=O)Nc1ccccc1C	none
O=S(=O)(c1ccc(Cl)s1)N1CCC(Cc2ccccc2)CC1	Yeast superoxide 62 | CR mimetic CP inactive | DHE counter inactive
CN(CC(=O)NCCc1ccc(S(N)(=O)=O)cc1)CC(=O)Nc1ccccc1C(F)(F)F	none (no result: Bcl-xL primary, MEX-5 binding, MCL1-BIM inh)
COc1cc(NC(C(=O)Nc2cccc(C(C)=O)c2)c2ccccc2)cc(OC)c1OC (stereo unspecified)	none
NNc1nc2sc3c(c2c(=O)n1C1CCCCC1)CCN(Cc1ccccc1)C3	none
O=C(CN1CCN(c2ccccn2)CC1)Nc1ccc(Oc2ccccc2)cc1	none
